The values below come from ChEMBL document CHEMBL1961873, “Compounds: GSK PKIS; Assays: Nanosyn kinase panel” (2012).
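Also: reported percent inhibition is a mean value.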

In the assay the target is Aurora kinase B (Homo sapiens) (UniProt Q96GD4). The following applies: at 1 µM.
Aurora kinase B (Homo sapiens), sequence (Q96GD4 whole entry): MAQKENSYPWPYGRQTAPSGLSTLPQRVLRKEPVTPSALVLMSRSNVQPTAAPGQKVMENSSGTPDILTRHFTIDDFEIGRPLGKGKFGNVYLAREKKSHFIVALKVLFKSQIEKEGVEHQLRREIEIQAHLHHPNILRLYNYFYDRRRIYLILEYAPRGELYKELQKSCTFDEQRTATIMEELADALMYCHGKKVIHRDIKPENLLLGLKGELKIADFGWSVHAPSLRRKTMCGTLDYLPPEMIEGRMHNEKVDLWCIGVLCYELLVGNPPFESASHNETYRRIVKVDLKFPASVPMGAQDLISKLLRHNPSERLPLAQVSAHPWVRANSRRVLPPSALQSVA
As for `NC(=O)c1ccc(Oc2nccc(-c3c(-c4ccc(F)cc4)ncn3C3CCNCC3)n2)cc1`, the inhibition came to 3.74%.

On to `Fc1ccc(-c2ncn(CCCN3CCOCC3)c2-c2ccncc2)cc1`, for which the inhibition stood at 5.52%.

Regarding `COc1cccc(/C=N/Nc2ncnc3c2cnn3-c2cccc(OC)c2)c1`, the inhibition amounted to 5.96%.

For the compound `N#Cc1ccc(Oc2nccc(-c3c(-c4ccc(F)cc4)ncn3C3CCNCC3)n2)cc1`, the inhibition turned out to be 5.49%.

Turning to `COc1ccc(-c2ccc3c(NC(=O)C4CC4)n[nH]c3n2)cc1`, the inhibition was found to be 5.77%.

Turning to `O=C(Nc1n[nH]c2cc(-c3ccccc3)ccc12)C1CC1`, the inhibition was 3.92%.

Take `COC(=O)Nc1nc2ccc(Sc3ccc(NC(=O)Nc4cc(C(F)(F)F)ccc4F)cc3)cc2[nH]1`: the inhibition is 8.08%.

As to `CN(c1ccc(NC(=O)Nc2c(Cl)cccc2Cl)cc1)c1ccnc(Nc2cccc(CS(C)(=O)=O)c2)n1`, the inhibition was found to be 84.2%.

Turning to `O=C1Nc2ccc(I)cc2C1=Cc1cc(Br)c(O)c(Br)c1`, the inhibition turned out to be 3.08%.

Turning to `Clc1ccc(CNc2nccc(-c3cnn4ncccc34)n2)cc1`, the inhibition was found to be 8.64%.

With `C/C(Nc1ccc(S(N)(=O)=O)cc1)=C1/C(=O)Nc2ccccc21`, the inhibition was 48%.

`CCc1nccc2c1nc(-c1nonc1N)n2CC`: the inhibition came to 5.03%.

In the case of `NC(=O)c1cc(-c2ccncc2)cc(-c2ccccc2)c1N`, the inhibition is 4.94%.

In the case of `COc1cc(Nc2ncc(-c3ccccc3)o2)cc(OC)c1OC`, the inhibition was found to be 50%.

As for `NS(=O)(=O)c1ccc(N/N=C2\C(=O)Nc3ccc(-c4cnco4)cc32)cc1`, the inhibition stood at 1.73%.

For `COc1cc2ncn(-c3cc(OCCc4ccccc4)c(C(N)=O)s3)c2cc1OC`, the inhibition is 7.8%.

Take `Cc1nnc(-c2ccc(C)c(-c3ccc(C(=O)NCc4ccc(Cl)cc4)cc3)c2)o1`: the inhibition is -2.09%.

For the compound `C#Cc1cccc(Nc2ncnc3ccc(OCCCCNCCS(C)(=O)=O)cc23)c1`, the inhibition worked out at 2.47%.

`COc1cccc(-n2cnc3c(N/N=C/c4ccncc4)ncnc32)c1`: the inhibition amounted to 7.54%.

Turning to `COc1ccc2cc(-c3c(-c4ccncc4)nc(-c4ccc(S(C)(=O)=O)cc4C)n3C)ccc2c1`, the inhibition was 16.2%.

In the case of `COc1ccc2ncn(-c3cc(O[C@H](C)c4ccccc4Cl)c(C(N)=O)s3)c2c1`, the inhibition was determined as 1.24%.

Turning to `O=C1NC(=O)C(c2cccc(Cl)c2)=C1Nc1ccc(Cl)c(C(=O)O)c1`, the inhibition was determined as 8.32%.

For `CN1CCN(CCCNc2nc3ccc(Oc4ccc(NC(=O)Nc5cc(C(F)(F)F)ccc5F)cc4)cc3[nH]2)CC1`, the inhibition was determined as 4.51%.

Turning to `C[C@@H](Oc1cc(-n2cnc3ccc(OC4CCN(C)CC4)cc32)sc1C(N)=O)c1ccccc1Cl`, the inhibition came out at 1.75%.

Consider `c1ccc(Oc2ccc(Nc3ncc(-c4ccccc4)o3)cc2)cc1`, for which the inhibition stood at 7.16%.

On to `CN(C)CCCNc1nccc(-c2c(-c3ccc(F)cc3)nn3cc(C(F)(F)F)ccc23)n1`, for which the inhibition was found to be 6.92%.

Turning to `COc1cc2ncn(-c3cc(OCc4ccccc4C(F)(F)F)c(C(C)=O)s3)c2cc1OC`, the inhibition came out at 9.68%.

Consider `COc1ccc2cc(-c3c(-c4ccncc4)nc(-c4ccc([S+](C)[O-])cc4C)n3C)ccc2c1` (centres undefined), for which the inhibition was determined as 6.06%.

Take `Fc1ccc(-c2ncn(C3CCNCC3)c2-c2ccnc(Oc3ccc4c(c3)OCO4)n2)cc1`: the inhibition turned out to be 7.86%.

Regarding `NC(=O)c1cc(-c2ccc(F)cc2)cc(-c2ccncc2)c1N`, the inhibition was 3.54%.

For the compound `CCC(=O)Nc1ccc(C)c(-c2ccc(C(=O)NCC3CC3)cc2)c1`, the inhibition stood at 3.49%.

Take `c1ccc(-c2n[nH]cc2-c2ccnc(-c3ccc(OCCN4CCOCC4)cc3)c2)nc1`: the inhibition is 11.9%.

As for `O=C(NCC1CC1)c1ccc(-c2cccc(C(=O)NC3CC3)c2)cc1`, the inhibition amounted to 5.76%.

On to `NC(=O)Cc1ccccc1Oc1nccc(-c2c(-c3ccc(F)cc3)ncn2C2CCNCC2)n1`, for which the inhibition turned out to be 1.02%.

The inhibition is the drop in the measured response relative to a control, in per cent.
